Laboratory results from PubChem BioAssay AID1851 (National Center for Advancing Translational Sciences (NCATS), 2009).
Among all 16,000 compounds or so, about 5,100 (32%) were called active. Roughly 25% stayed inconclusive and do not appear here. The call rests on the fitted dose curve; in most records, active means well fitted curve in the direction sought with a large enough effect; inconclusive means small, poorly fitted or top-dose-only effect, or effect the other way; inactive means no such curve, though single readings can be large or run the other way. The list shows a part of the results.

molecular target: Cytochrome P450 3A4 (Homo sapiens) (UniProt P08684); test: Cytochrome panel assay with activity outcomes; conditions: recombinant CYP, pro-luciferin dealkylation, luminescence, p450-cyp3a4; series mostly up to 57.1 µM
Sequence (P08684 whole entry, looked up): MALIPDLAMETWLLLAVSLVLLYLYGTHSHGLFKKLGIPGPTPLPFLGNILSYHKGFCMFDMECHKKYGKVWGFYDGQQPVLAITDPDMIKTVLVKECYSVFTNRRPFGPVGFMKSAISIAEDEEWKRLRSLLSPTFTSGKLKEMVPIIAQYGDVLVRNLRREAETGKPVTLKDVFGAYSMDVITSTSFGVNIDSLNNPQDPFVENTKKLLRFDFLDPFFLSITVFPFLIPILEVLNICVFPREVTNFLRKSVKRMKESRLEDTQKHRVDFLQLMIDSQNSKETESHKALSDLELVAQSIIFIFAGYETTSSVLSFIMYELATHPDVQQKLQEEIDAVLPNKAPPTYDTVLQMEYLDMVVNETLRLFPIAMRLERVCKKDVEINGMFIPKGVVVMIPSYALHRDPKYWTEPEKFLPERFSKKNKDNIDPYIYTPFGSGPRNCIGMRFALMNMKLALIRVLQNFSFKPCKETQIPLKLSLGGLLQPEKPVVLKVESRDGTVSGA
On the % scale 0 is the no-effect control and ±100 the full control effect.

SMILES | activity, negative = inhibition | AC50
O=S1(=O)OC(c2ccc(O)cc2)(c2ccc(O)cc2)c2ccccc21 | -11.8% [at 11.4 µM] (inactive) | –
CCNc1ncc2nc(-c3ccc(F)cc3)c(=O)n(CCC#N)c2n1 | – | inactive
CCOC(=O)/C(C(N)=NCCCO)=C(/O)c1ccccc1 | – | inactive
COCCn1c(=O)c(-c2cccc(C#N)c2)nc2cnc(N3CCOCC3)nc21 | – | inactive
O=C(c1cccs1)N1CCN(C(=O)C(c2ccccc2)c2ccccc2)CC1 | – | inactive
COc1ccc(C(=O)NC(=S)NNC(=O)CCc2ccccc2)cc1 | – | 11.2 µM (active)
COc1cc(CC(=O)O)ccc1O | – | inactive
COc1cccc(-c2nc(N(C)Cc3ccco3)c3ccccc3n2)c1 | – | 10 µM (active)
C/C(CCC(=O)OC[C@@H]1O[C@H](C#Cc2ccccc2)C=C[C@@H]1Oc1ccc(C)cc1)=N/OC[C@@H](O)COCc1ccco1 | – | 3.16 µM (active)
CCOC(=O)CCN1C(=O)[C@H]2[C@H]3[C@H](O)[C@H](O)C/C(=N/O[C@@H]4O[C@@H](COC(C)=O)[C@@H](OC(C)=O)[C@@H](OC(C)=O)[C@H]4OC(C)=O)[C@H]3CC[C@@H]2C1=O | -10.4% [at 11.4 µM] (inactive) | –
COc1cccc(-c2nc(NCc3cccnc3)c3ccccc3n2)c1 | – | 2 µM (active)
Cc1ccc(NC(=O)CCC(=O)NNC(=O)c2cccs2)c(C)c1 | -1.38% [at 2.29 µM] (inactive) | –
CCN(CC(=O)O)CC(=O)O | 0.0109% [at 11.4 µM] (inactive) | –
Cc1c(C(=O)O)oc2ccc(S(=O)(=O)NCc3ccc4c(c3)OCO4)cc12 | – | 15.8 µM (active)
CCOC(=O)c1sc(NC(C)=O)nc1-c1ccccc1 | -5.57% [at 2.29 µM] (inactive) | –
O=C(CSc1nnc(SCc2cccc3ccccc23)s1)c1ccc2c(c1)OCO2 | – | 2.82 µM (active)
FC(F)(F)c1cc(-c2ccco2)nc(NCCc2ccccc2)n1 | 0.414% [at 2.29 µM] (inactive) | –
CC(O)(CS(=O)(=O)Cc1ccc(Cl)cc1)C(=O)Nc1cccc(C(F)(F)F)c1 (stereo not given) | – | 2 µM (active)
Oc1ccc2ccccc2c1Cc1c(O)ccc2ccccc12 | -19% [at 11.4 µM] (inactive) | –
CC(=O)N1CCN(c2nc(C)nc3sc4c(c23)CCC(C)C4)CC1 (stereo not given) | – | inactive
Cc1cc(NC(=S)Nc2ccccc2)ccc1Br | – | 20 µM (active)
Fc1ccc2nc3[nH]c4ccccc4c3nc2c1 | – | 14.1 µM (active)
C=CCNC(=O)/C(=C\C=C\c1ccccc1)NC(=O)c1ccc(OCCCC)cc1 | – | 8.91 µM (active)

SMILES | activity, negative = inhibition | AC50
CC(C)(CO)Cc1cc(C(C)(C)C)c(O)c(C(C)(C)C)c1 | – | 2.51 µM (active)
Cc1ccc(NC(=O)c2sccc2SCc2cccc(C(F)(F)F)c2)cc1 | – | 1 µM (active)
COc1ccc(CNc2ncncc2-c2cccc(NS(C)(=O)=O)c2)c(OC)c1 | – | 0.251 µM (active)
CC(C)NC[C@@H](O)COc1ccccc1-n1cccc1 | – | inactive
O=c1cnc2cnc(Oc3ccccc3)nc2n1C1CC1 | – | inactive
CN(C)Cc1ccccc1-c1nc(N(C)C)c2ccccc2n1 | – | inactive
CCc1ccc(CN(C(=O)c2cc3ccccc3oc2=O)C2CCS(=O)(=O)C2)cc1 (stereo not given) | – | 14.1 µM (active)
CCOc1cc(/C=C2/SC(=O)N(CC(=O)N3CCc4ccccc4C3)C2=O)ccc1OCC(=O)O | – | inactive
Cc1nc2cnc(N3CCNCC3)nc2n(Cc2cccs2)c1=O | – | 3.16 µM (active)
O=[N+]([O-])c1cccnc1N1CCCCC1 | – | inactive
Cc1ccc(-c2ccc(CCC(=O)O)n2CC2CCCO2)cc1 (stereo not given) | 18.1% [at 2.29 µM] (inactive) | –
COc1ccccc1CNc1ncnc2ccc(-c3cccc(C#N)c3)cc12 | – | 7.94 µM (active)
CC(C)(C)C1CCc2c(C(=O)N/N=C/c3cccs3)csc2C1 (stereo not given) | 5.34% [at 2.29 µM] (inactive) | –
Cc1nc(CN2CCCCC2)c(O)c(=O)[nH]1 | -5.47% [at 11.4 µM] (inactive) | –
Cc1cc(N)n2ncc(-c3ccc(Cl)cc3)c2n1 | – | 15.8 µM (active)
COc1ccc(/C(O)=C2/C(=O)C(=O)N(CCN3CCOCC3)C2c2ccc(C)cc2)cc1 (stereo not given) | – | inactive
C/C(C[n+]1ccccc1)=N\N=C(N)N | 2.37% [at 11.4 µM] (inactive) | –
COc1ccccc1C(=O)NCCn1cc(SCC(=O)Nc2nnc(C)s2)c2ccccc21 | – | 6.31 µM (active)
CC(=O)NC1=NN(c2ccccc2)C(=O)C1 | – | inactive
CCOc1ccccc1NC(=O)CSc1nnc(-c2cnccn2)n1C | – | 8.91 µM (active)
c1cc(NNc2cccc(-c3nn[nH]n3)c2)cc(-c2nn[nH]n2)c1 | -11.1% [at 11.4 µM] (inactive) | –
CC(C)[C@H](Sc1nc(N)nc2nc[nH]c12)C(=O)O | -2.83% [at 11.4 µM] (inactive) | –
CCCS(=O)(=O)N1CCCC(C(=O)NCCN2CCOCC2)C1 (stereo not given) | 0.644% [at 11.4 µM] (inactive) | –

SMILES | activity, negative = inhibition | AC50
CCOc1c2ccc(C(=O)NC3CCCc4ccccc43)cc2nn1C (stereo not given) | – | inactive
CCOc1ccc(NC(=O)Cn2nnc(C(=O)NCc3ccccc3OC)c2N)cc1 | – | 11.2 µM (active)
NC(=NCCCCCCN=C(N)/N=C(\N)Nc1ccc(Cl)cc1)/N=C(\N)Nc1ccc(Cl)cc1 | -12.9% [at 25.6 µM] (inactive) | –
O=C(c1cccs1)n1nc(-c2ccc(Cl)cc2)nc1NCc1ccco1 | -4.78% [at 2.29 µM] (inactive) | –
COc1ccc(NC(=O)N2CCC3(CC2)CCN(S(C)(=O)=O)CC3)cc1 | – | inactive
CC(C)=NOCc1ccc(-c2cc(-c3ccccc3)no2)cc1 | 5.94% [at 11.4 µM] (inactive) | –
Cc1ccc(/C=N/NC(=O)CSc2nc3nc(C)cc(C)n3n2)cc1 | – | 15.8 µM (active)
COC(=O)c1cc(=O)[nH]c(=O)[nH]1 | 0.116% [at 11.4 µM] (inactive) | –
COc1ccccc1COC(=O)Nc1c(C)nn(C)c1Cl | – | 15.8 µM (active)
COC(=O)\C(C(C)=O)=C(/C=C/C=C/C=C/N(C)C)N(C)C | 1.83% [at 2.29 µM] (inactive) | –
O=C(c1ccccc1)N1CCSC1=S | – | inactive
Cc1ccc(C(=O)N/C(=C/C=C/c2ccccc2)C(=O)NCc2ccco2)cc1 | – | 5.01 µM (active)
O=C(O)[C@H]1C[C@H](C(=O)O)N1 | – | inactive
C[N+](C)(C)c1cc2c(nn1)Nc1ccccc1S2 | -5.56% [at 11.4 µM] (inactive) | –
O=C(c1ccc2c(c1)N(Cc1ccccc1)C(=O)CS2)N1CCOCC1 | – | inactive
Cc1ccc(N(C(=O)Cn2nnc(-c3ccc(F)cc3)n2)C(CC(C)C)C(=O)NCC2CCCO2)cc1 (stereo not given) | – | 14.1 µM (active)
COCCCNC(=O)C1CCC(=O)N1Cc1ccccc1Cl (stereo not given) | -20.1% [at 11.4 µM] (inactive) | –
COc1ccc2c(c1)Cc1sc(NC(=O)c3ccco3)nc1-2 | – | 11.2 µM (active)
Cc1cccc2c1OCC/C2=N\NC(=O)COc1ccccc1Cl | – | inactive
CO[C@@H]1COC(=O)CCC[C@@H](C)[C@H](OC)COC(=O)[C@H](Cc2ccccc2)NC(=O)C/C=C\[C@H]1C | – | 3.98 µM (active)
COc1ccccc1CNc1ncnc2ccc(-c3cccnc3)cc12 | – | 2 µM (active)
O=C(O)[C@@H](c1ccccc1)[C@@H](C(=O)O)c1ccccc1 | -6.94% [at 11.4 µM] (inactive) | –
S=C(NCCSCc1ccc(Cl)cc1Cl)Nc1ccccc1 | – | 7.94 µM (active)

SMILES | activity, negative = inhibition | AC50
Cc1cccc(CNc2ccnc(-c3ccc(C(=O)N(C)C)cc3)n2)c1 | – | 3.16 µM (active)
COc1ccc(Br)cc1C(=O)Nc1ccc(Cc2ccncc2)cc1 | – | 0.708 µM (active)
COc1ccc2nc(NCN3C(=O)c4ccccc4C3=O)sc2c1 | -27.9% [at 11.4 µM] (inactive) | –
CN(C)C(=O)c1ccc(-c2cncnc2NCCN2CCOCC2)cc1 | – | 15.8 µM (active)
CC(C)n1nnnc1SCC(=O)NCCc1ccccc1 | – | 14.1 µM (active)
Cc1ccc(C(=O)NN2CCOCC2)cc1 | – | inactive
C[N+](C)(C)c1ncnc2c1ncn2[C@@H]1CCCCO1 | -9.49% [at 11.4 µM] (inactive) | –
O=C(/C=C\c1ccc(O)c(O)c1)O[C@@H]1C[C@](O)(C(=O)O)C[C@@H](O)[C@@H]1O | -6.55% [at 25.6 µM] (inactive) | –
Cc1nc2cncnc2n(C2CC2)c1=O | – | 15.8 µM (active)
CC1CN(C(=S)NC(=O)c2ccc([N+](=O)[O-])cc2)CC(C)O1 (stereo not given) | 2.57% [at 2.29 µM] (inactive) | –
CNc1cc(N2CCCCCC2)ccc1[N+](=O)[O-] | -20.1% [at 2.29 µM] (inactive) | –
CCOC(=O)c1c(NC(=O)Cn2nc([N+](=O)[O-])c(Br)c2C)sc2c1CCC(C)C2 (stereo not given) | -21.8% [at 2.29 µM] (inactive) | –
O=C(c1ccncc1)N1CCC2(CC1)CN(c1ncccn1)C2 | – | inactive
CC(C)COCC1CC2(CC(C)(c3csc(N)n3)OC2=O)C(=O)O1 (stereo not given) | – | 14.1 µM (active)
COC(=O)c1ccccc1NC(=O)C(CCS(C)(=O)=O)NC(C)=O (stereo not given) | – | inactive
CCc1ccc(OCC(=O)NNC(=O)CSc2ncnc3sc(C)c(C)c23)cc1 | 1.75% [at 0.457 µM] (inactive) | –
CCn1c(C)[n+](CCCS(=O)(=O)[O-])c2cc(Cl)c(Cl)cc21 | – | inactive
Cn1cnnc1SCC(=O)OCN1C(=O)c2ccccc2C1=O | – | inactive
O=C(N/C(=C\c1cccnc1)C(=O)N1CCOCC1)c1cccc(Br)c1 | – | 1 µM (active)
COC(=O)c1nn(C23CC4CC(CC(C4)C2)C3)c2c1C(=O)N(c1ccc(F)cc1)C2=O | – | inactive
CN(Cc1cnc2nc(N)nc(N)c2n1)c1ccc(C(=O)N[C@H](CCC(=O)O)C(=O)O)cc1 | – | inactive
